This passage reports growth results from PubChem BioAssay (NCI).

Among the test systems are SK-MEL-2 melanoma; EKVX NSCLC; SN12C renal; UO-31 renal; TK-10 renal; ACHN renal; CAKI-1 renal; A498 renal; CCRF-CEM leukemia; MOLT-4 leukemia.
Assay in all cases: NCI-60 one-dose screen, 48 h (100 = growth as untreated, 0 = no growth, -100 = all killed)
What all share (conditions): 10 µM unless noted

The panel holds about 83,000 compounds, 20% with a hit somewhere; the sample as a whole holds those more often.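 Interpretation: 100, growth as untreated; towards 0, rising growth inhibition; 0, no net growth; 0 to -100, cell death. Compounds scoring below 10 were considered active.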 Values without a mark were called inactive. Calls of active or inactive are those of the source.

For the molecule `Cn1cc(C(=O)c2nc(-c3c[nH]c4ccc(Br)cc34)no2)c2cc(Br)ccc21`, the growth with SK-MEL-2 melanoma is 109%; in the assay with EKVX NSCLC it was 60.5%; with SN12C renal it was 80.1%; with UO-31 renal, 67%; with TK-10 renal, 99.9%; in the assay on ACHN renal it was 80.9%. Besides, the growth is 67.4% in the assay with CAKI-1 renal, 106% in the assay with A498 renal, 45.6% with CCRF-CEM leukemia and 85% in the assay with MOLT-4 leukemia.

Take `O=C1CC2C=CCN2C=C1NC(=O)C1CCCCC1` (stereo not given): the growth was 101% in the assay with SK-MEL-2 melanoma; 92.1% with EKVX NSCLC; 110% in the assay with SN12C renal; 94.9% with UO-31 renal; 90.6% in the assay on TK-10 renal; 105% in the assay with ACHN renal. For the same molecule, the growth in the assay with CAKI-1 renal is 97.7%; with A498 renal, 128%; with CCRF-CEM leukemia it was 122%; in the assay with MOLT-4 leukemia, 99.5%.

For `CC1CN=C(c2cccc(-c3ccc(-c4ccccc4)o3)c2)N1` (stereo not given), the growth in the assay with SK-MEL-2 melanoma was -69.7% (active); in the assay with EKVX NSCLC it was 37.2%; with SN12C renal it was 32.2%; in the assay with UO-31 renal, -0.664% (active); in the assay on TK-10 renal, 30.1%; in the assay on ACHN renal, -21.8% (active). The growth with CAKI-1 renal is 5.69% (active); in the assay with A498 renal, 25.7%; with CCRF-CEM leukemia, -13.4% (active); in the assay on MOLT-4 leukemia, -16.5% (active).

Turning to `CCN1C(=O)N(CC)C2C1NN=c1s/c(=C3\C(=O)N(CCc4ccccc4)c4ccccc43)c(=O)n12` (stereo not given), the growth in the assay on SK-MEL-2 melanoma was 54.7%; in the assay with EKVX NSCLC, 43.6%; with SN12C renal, 17.8%; in the assay on UO-31 renal, 45.4%; in the assay on TK-10 renal it was 64.1%; with ACHN renal it was 25.5%. Moreover, the growth with CAKI-1 renal is 27.7%; with A498 renal, -3.18% (active); in the assay with CCRF-CEM leukemia, 5.65% (active); with MOLT-4 leukemia it was 10.3%.

`CCNC(=O)Oc1ccc(/C(=C(/C)Cc2ccc(OC)cc2)c2ccc(OCCN3CCCC3)cc2)cc1`: the growth in the assay with SK-MEL-2 melanoma was 110%; in the assay with EKVX NSCLC it was 76.2%; in the assay on SN12C renal it was 75.6%; in the assay with UO-31 renal it was 57.8%; with TK-10 renal, 88.1%; in the assay with ACHN renal it was 92.4%. The growth with CAKI-1 renal is 82.3%; in the assay on A498 renal, 91.9%; in the assay with CCRF-CEM leukemia it was 45.8%; in the assay with MOLT-4 leukemia, 31.6%.

`O=C1c2cccnc2C(=O)c2c1c(C(=O)OCCCN1CCCCC1)c1ccccn21`: the growth in the assay with SK-MEL-2 melanoma was -47.3% (active); in the assay on EKVX NSCLC it was -15.6% (active); in the assay on SN12C renal it was -57.6% (active); in the assay on UO-31 renal, -19.5% (active); in the assay on TK-10 renal it was -11.1% (active); with ACHN renal, -55.2% (active). Moreover, the growth with CAKI-1 renal was -24% (active); with A498 renal, 11.1%; in the assay on CCRF-CEM leukemia, -17% (active); in the assay on MOLT-4 leukemia, -7.64% (active).

Regarding `CCn1cc(C2=C(c3cn(C)c4ncccc34)C(=O)NC2=O)c2cccnc21`, the growth with SK-MEL-2 melanoma is 84.8%; in the assay on EKVX NSCLC, 54.6%; with SN12C renal, 68.5%; with UO-31 renal, 50%; in the assay on TK-10 renal, 69.4%; with ACHN renal, 74.7%. The growth with CAKI-1 renal is 61.6%; with A498 renal, -2.35% (active); in the assay on CCRF-CEM leukemia, 65.8%; with MOLT-4 leukemia, 81.9%.

In the case of `COC(=O)c1nc(-c2ccccc2)oc1S(=O)(=O)N1CCC(C(N)=O)CC1`, the growth is 91.2% with SK-MEL-2 melanoma; 69.7% in the assay on EKVX NSCLC; 83.6% with SN12C renal; 55.3% in the assay with UO-31 renal; 23.2% in the assay on TK-10 renal; 39.6% in the assay with ACHN renal. For the same molecule, the growth in the assay with CAKI-1 renal was 49.5%; in the assay with A498 renal, 87.4%; in the assay with CCRF-CEM leukemia, -3.72% (active); in the assay on MOLT-4 leukemia, 1.95% (active).

For `O=C(Nc1nc(C(=O)N2CCN(C(c3ccccc3)c3ccccc3)CC2)cs1)c1ccc(NC2CCCCC2)c([N+](=O)[O-])c1`, the growth in the assay on SK-MEL-2 melanoma is 104%; with EKVX NSCLC, 77.9%; with SN12C renal, 85.6%; with UO-31 renal, 66.1%; in the assay with TK-10 renal, 100%; in the assay with ACHN renal it was 86.6%. Further, the growth in the assay on CAKI-1 renal is 78.4%; in the assay on A498 renal it was 87.6%; in the assay with CCRF-CEM leukemia, 95%; in the assay on MOLT-4 leukemia, 77.9%.

Take `C=C(CO)[C@@H]1CC[C@]2(COC3CCCCO3)CC[C@]3(C)[C@H](CC[C@@H]4[C@@]5(C)C=C(C=O)C(=O)C(C)(C)[C@@H]5CC[C@]43C)[C@@H]12` (stereo not given in full): the growth with SK-MEL-2 melanoma is -57.3% (active); with EKVX NSCLC, -82.8% (active); with SN12C renal, -67.3% (active); in the assay with UO-31 renal, -96.9% (active); in the assay on TK-10 renal, -96.2% (active); in the assay on ACHN renal it was -100% (active). In addition, the growth in the assay on CAKI-1 renal is -76% (active); with A498 renal it was -97.7% (active); with CCRF-CEM leukemia, -62.9% (active); with MOLT-4 leukemia it was -32.2% (active).

For the molecule `Cc1ccc2[nH]c(=O)c3c(c2c1)OC(N)=C(C#N)C31C(=O)c2cccc3cccc1c23` (stereo not given), the growth with SK-MEL-2 melanoma was 110%; with EKVX NSCLC it was 102%; with SN12C renal, 97.8%; with UO-31 renal, 77.7%; in the assay on TK-10 renal, 123%; in the assay on ACHN renal, 95.5%. In addition, the growth is 90.9% in the assay with CAKI-1 renal, 107% with A498 renal, 95.3% in the assay with CCRF-CEM leukemia and 88.1% in the assay on MOLT-4 leukemia.

Regarding `CC(C)(C)C(=O)/C=C/c1ccc([N+](=O)[O-])cc1`, the growth was 89.2% in the assay with SK-MEL-2 melanoma; 89.3% in the assay on EKVX NSCLC; 92.1% with SN12C renal; 76.5% with UO-31 renal; 91.4% in the assay on TK-10 renal; 57.3% in the assay with ACHN renal. In addition, the growth is 96.1% with CAKI-1 renal, 91% with A498 renal, 44.3% in the assay on CCRF-CEM leukemia and 75.4% with MOLT-4 leukemia.

For `CC(C)[C@@]12C[C@@H](OC(=O)COC(=O)c3ccccc3)[C@@](C)(O1)[C@@H]1CC[C@@H](C)[C@H]1[C@@H]2OC(=O)/C=C/c1ccccc1`, the growth is 103% in the assay with SK-MEL-2 melanoma; 81.8% in the assay with EKVX NSCLC; 31% in the assay on SN12C renal; -78.1% (active) in the assay with UO-31 renal; 88.9% with TK-10 renal; -13.4% (active) in the assay with ACHN renal. For the same molecule, the growth in the assay on CAKI-1 renal was 5.14% (active); with A498 renal, -76.6% (active); in the assay on CCRF-CEM leukemia, 87%; in the assay on MOLT-4 leukemia, 80.8%.
